Screening data as filed in PubChem.
This is a sample that favours compounds with a hit; in the whole collection about 13% have one here.
HCV inh: qHTS Assay for Inhibitors of Hepatitis C Virus (HCV) | hit rate 3.4% among 340,000 | Potency, µM (highest dose often 41.8 µM), for the others: at the top dose activity change, negative = inhibition, hits mostly inhibitors | Huh7.5.1 HCVcc-Cre infection, luciferase reporter, 44 h; note: potency is the fitted concentration of half-maximal effect
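Compounds are dispensed onto cells plated 4 h earlier at 1,000 per well, with HCVcc-Cre virus (about 0.5 moi) added next. Following 44 h of culture, luminescent signal is measured for 15 sec after 15 min with substrate at room temperature.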
Pf growth 96h: Primary qHTS for delayed death inhibitors of the malarial parasite plastid, 96 hour incubation; P. falciparum luciferase reporter growth, 96 h; hit rate 6.9% among 320,000; Potency, µM (highest dose often 28.7 µM), for the others: at the highest dose activity change, negative = inhibition, actives largely listed as inhibitors; note: potency is the fitted concentration of half-maximal effect
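Parasite growth measured via integrated firefly luciferase reporter in P. falciparum. Infected erythrocytes at 2% hematocrit, 0.05% parasitemia final were treated 96 hours at 37 C under 5% CO2, and luminescence was read.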
HCMV inh: qHTS Assay for inhibitors of the human cytomegalovirus (HCMV) | HFF cells, HCMV-luciferase reporter, 72 h; active compounds read low | activity change, negative = inhibition, % at 57.5 µM | hit rate 4.5% among 410,000 | AID 1259415, 2018; in the data active = activity change below about -60%; inconclusive = no clear call, values can overlap the other calls; inactive = above about -39%
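After 16 h attachment at 37C, HFF cells received test compound and HCMV-luciferase (1 PFU/cell); reporter luminescence read 72 h later, data normalized against buffer-only and known inhibitor Salinomycin.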
Pf growth 48h: Primary qHTS for delayed death inhibitors of the malarial parasite plastid, 48 hour incubation; hit rate 5.9% among 310,000; Potency, µM (highest dose often 28.7 µM), inactives show top-dose activity change, negative = inhibition, usual class: inhibitors; AID 504832, 2011; P. falciparum luciferase growth in erythrocytes, 48 h; note: potency is the fitted concentration of half-maximal effect
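Here the parasites carry a stable luciferase gene and grow inside erythrocytes in Albumax-based RPMI medium with compound for one erythrocytic cycle. Activity is scored as loss of luminescent signal.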
* hit, by the source's call; ? = inconclusive; · = no result given; [ ] = dose if it differs, or a comment. Unless noted, calls come from the whole dose curve; as a rule, active = well fitted inhibition curve with a large enough effect; inconclusive = small, poorly fitted or top-dose-only effect, or another doubt; inactive = no such curve, though single readings can be large or run the other way. % is set by controls: 0 for no effect and ±100 for the full control effect.

SMILES	HCV inh	Pf growth 96h	HCMV inh	Pf growth 48h
COc1cc(NC(=O)CCc2nnc3ccc(N4CCCC4)nn23)cc(OC)c1OC	24.0%	?	21.6	?
COc1cccc(C(=O)Nc2cc(-c3cn4cccnc4n3)ccc2C)c1OC	·	·	9.5	·
Cc1cc(C)cc(C(=O)NCCc2sc(-c3ccc(F)cc3)nc2C)c1	·	·	-16.4	·
CC1=NN(C(C#N)c2ccc(F)cc2)C(c2ccccc2)C1 (configuration not stated)	-3.7%	14.7µM*	11.1	-27.0%
O=C(CCNS(=O)(=O)c1ccc(Br)cc1)N1CCN(c2ccccc2O)CC1	?	?	-9.4	10.4µM*
CNCCc1ccc(O)c(O)c1	-11.3%	·	53.5	·
CN1CCN(Cc2ccc(OCc3ccccc3)cc2)CC1	5.62µM*	?	-10.2	123.4%
C=CCc1cc(C)ccc1OCCOCCn1ccnc1	?	-9.2%	-63.2*	-9.5%
COc1ccc(S(=O)(=O)N2CCC3(CC2)OCCN3S(=O)(=O)c2cccs2)cc1	?	?	-25.0	?
O=C(Cn1cc(S(=O)(=O)Cc2cccc(Cl)c2)c2ccccc21)Nc1ccccc1Cl	·	·	0.0	·
Cc1c(NC(=O)Nc2cccc(C#N)c2)c(=O)n(-c2ccccc2)n1C	11.5%	3.7µM*	-35.3	11.7%
C=CCOC(=O)C1=C(C)OC(N)=C(C#N)C1c1ccc(OC)c(CSc2ccccn2)c1 (configuration not stated)	-0.4%	4.6%	-3.1	4.8%
COc1ccc(-c2cncnc2-c2ccc(OC)cc2O)cc1	-26.0%	?	-63.8*	?
CC(C)(C)OC(=O)N1CCC(c2c(C(=O)NCCN3CCOCC3)cnn2-c2ccc(F)cc2)CC1	·	·	-3.3	·
CCc1ccc(CNC(=O)c2cc3c(C)nc4ccccc4c3o2)cc1	11.2µM*	?	-64.1*	-19.1%
Cc1ccc(NC(=O)c2ccc(-n3cccn3)c([N+](=O)[O-])c2)cc1	?	?	64.8	-12.3%
Cc1cc(C)c2nc(SCc3ccc([N+](=O)[O-])cc3)nc(C)c2c1	?	13.1µM*	1.5	-22.5%
CCOC(=O)Cn1c(=O)n(CC2CCCO2)c2nc(-c3ccccc3OC)nc(C(N)=O)c21 (configuration not stated)	·	·	47.3	·
CC(C)(C)n1cnc2cc(NCc3ccc(Br)cc3)ccc21	-8.0%	-12.7%	130.2	-13.0%
Cc1cccc(CCN2C(N(C)C)=NC[C@@H]2CC(C)C)c1	-21.1%	?	-8.3	13.1µM*
c1ccc2c(c1)oc1c(N3CCN(Cc4ccc5c(c4)OCO5)CC3)ncnc12	?	·	12.2	?
O=S(=O)(CCc1nc2ccccc2[nH]1)c1ccc(Cl)cc1	1.8%	35.1%	-60.7*	-27.1%
Cc1cc(C)c2ccc(N)nc2c1O	11.2µM*	196.0%	-104.9*	4.15µM*
CCOCCCNC(=O)c1ccc(OC)c(OC2CCN(C(C)C)CC2)c1	5.4%	14.7µM*	19.7	12.6%
CCn1nnc2c(=O)oc3ccccc3c21	15.1%	4.15µM*	-10.4	-26.3%
SMILES	HCV inh	Pf growth 96h	HCMV inh	Pf growth 48h
CCOC(=O)c1sc2ncnc(NCC(c3cccs3)N(C)C)c2c1C (configuration not stated)	10µM*	-51.1%	-15.8	·
COc1ccc(N2CCN(C(c3cc(OC)ccc3OC)c3nnnn3Cc3ccco3)CC2)cc1 (configuration not stated)	12.3%	?	-33.1	13.1µM*
Cc1ccc(NC(=O)CN2C(=O)C3C4C=CC(C4)C3C2=O)cc1S(=O)(=O)N(C)C (configuration not stated)	15.8%	-0.7%	-102.7*	22.8%
CCOc1ccccc1CNC(=O)c1cc(-c2ccc(Cl)s2)nc2ccccc12	·	·	-26.6	·
COc1ccc(OC)c(C2CC(=O)N3CN(c4cccc(Cl)c4)CSC3=C2C#N)c1 (configuration not stated)	10.2%	7.38µM*	28.3	·
COc1ccc(S(=O)(=O)N(C)C)cc1NCC(=O)Nc1ccc(Br)c(C)c1	10µM*	?	?	10.4µM*
O=C(NCCCN1CCN(c2ccc(F)cc2)CC1)NC12CC3CC(CC(C3)C1)C2	?	249.6%	-79.4*	·
CCN(C(=O)c1cc2cccc(OC)c2oc1=O)C1CCCCC1	9.1%	1.47µM*	-18.6	?
COc1ccccc1OCc1nnc(-c2ccccc2)o1	·	·	-17.1	·
CCCCNc1nc(NCc2ccccc2)nc2ccccc12	·	·	-31.6	·
CCOc1ccc(N(CC(=O)NC2CCCC2)S(=O)(=O)c2c(C)noc2C)cc1	-0.6%	-3.2%	·	·
COC(=O)C(NC(=O)c1ccco1)(Nc1cc(C)ccn1)C(F)(F)F (configuration not stated)	7.1%	-14.0%	-6.9	-22.9%
O=[N+]([O-])c1cccnc1N1CCC(c2cc(-c3ccc(Cl)cc3Cl)n[nH]2)CC1	22.4µM*	·	-17.0	?
Cc1c(C(=O)NCC2COc3ccccc3O2)oc2ccc(S(=O)(=O)N3CC(C)CC(C)C3)cc12 (configuration not stated)	?	·	-16.1	8.28µM*
CCOc1ccc(S(=O)(=O)N2CCCC(C(=O)NCc3ccncc3)C2)cc1C (configuration not stated)	?	-16.4%	-76.0*	5.6%
COc1ccc2[nH]c(=O)c(CN(C(=O)c3cccc(Cl)c3)c3ccccc3C)cc2c1	·	·	17.1	·
CCC(Cn1nnc2ccccc2c1=O)NC(=O)Nc1ccc(C)c(C)c1 (configuration not stated)	·	·	26.9	·
O=C(O)c1ccccc1C(=O)Nc1ccccc1	13.3%	·	41.7	15.0%
CCC(=O)Nc1cc(Cl)ccc1N1CCN(C(=O)CC)CC1	-10.6%	16.7%	-15.4	?
S=C(NCCc1ccccc1)Nc1ccccc1Cl	-23.8%	?	-63.8*	?
CCN(Cc1ccncc1)C(=O)c1cc(COc2ccc(C)c(C)c2)on1	?	44.4%	-74.1*	?
Cc1cc(C(=O)N(Cc2nnc(-c3ccc(Cl)cc3)o2)C(C)C)c2ccccc2n1	-13.2%	10.4µM*	19.9	11.7µM*
COc1ccc(S(=O)(=O)CCC(=O)N2CCN(c3ccc(C(C)=O)cc3)CC2)cc1	-21.4%	8.28µM*	31.4	-10.8%
CCOc1ccc(CCNC(=O)COC(=O)c2ccc(OC(C)C)cc2)cc1OCC	?	?	-10.6	11.7µM*
COc1cc(S(=O)(=O)n2ccnc2C(C)C)ccc1Br	·	·	3.3	·
Cc1c(Cl)cccc1NC(=O)CNS(=O)(=O)c1cccs1	·	·	-10.9	·
CCC1(c2ccccc2)NC(=O)N(CC(=O)Nc2cc(Cl)ccc2N2CCN(C)CC2)C1=O (configuration not stated)	?	?	-21.4	11.7µM*
CC(=O)Nc1nonc1-c1nnc(SCC(=O)Nc2ccc(F)cc2F)n1-c1ccccc1	·	·	-6.3	·
CCN(CC)CCOC(=O)c1ccc(N/C=C(/C#N)c2nc(-c3cccc(OC)c3)cs2)cc1	14.5%	0.465µM*	-20.1	?
CSc1ccc(C(=O)N2CCc3ccc(NC(=O)c4ccccn4)cc3C2)cc1	?	14.7µM*	-16.4	?
